Results published in PubChem BioAssay AID623868 (Vanderbilt High Throughput Screening Facility, 2012).
Out of some 2,100 compounds screened, about 760 (36%) were called active. The list is a sample of the results. Values without a mark were called inactive.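 How the source made its calls: active means thallium-flux fluorescence traces judged by eye to show enhanced or reduced glutamate response, manual score 1 or -1, so both directions (some results past the limit were not filed as active); inactive means the rest, including fluorescent or raised-baseline compounds.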

Assay: thallium influx changes without GIRK channels – cell-based, HEK-293 rmGlu8, no GIRK, thallium flux, counter-screen for GIRK activator project, confirmation (AID 623868);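 further: extra codes mark interference with 3 for fluorescent and 4 for baseline rise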
Conditions: thallium flux fluorescence, at 10 µM, actives lie on both sides, codes: 1 enhancer, -1 blocker, 0 none, thallium stimulus containing EC20 glutamate

Structure (SMILES) | manual score
CCOC(=O)c1c(-c2ccc(C)o2)csc1NC(=S)NC(=O)N(C)C | 1 (active)
CCOC(=O)c1ccccc1NC(=O)CSc1nnc(COc2ccccc2)n1CC | 0
O=C(NC(=S)Nc1cccc(Cl)c1N1CCCCC1)c1ccco1 | 1 (active)
Cc1nnc(NC(=O)c2ccco2)s1 | 0
Cc1ccccc1-n1c(SCc2ccccn2)nc2n[nH]c(C)c2c1=N | 0
CC(C)C(=O)Nc1nnn(C)n1 | 0
CCN(CC)S(=O)(=O)c1cccc(S(=O)(=O)c2cccc(S(=O)(=O)N(CC)CC)c2)c1 | 0
CCCCN(CCCC)C(=O)CSc1nnc2n(C)c(=O)c3c4c(sc3n12)CCCC4 | -1 (active)
O=C(Nc1ccc2c(c1)OCCO2)NC12CC3CC(CC(C3)C1)C2 | 0
CCOC(=O)C(Cc1ccccc1)NC(=O)Cn1nnc(-c2ccccc2)n1 (stereo unspecified) | 0
COC(=O)c1cc2sccc2n1CC(=O)N1CCCc2ccccc21 | 0
COc1ccc(OC)c(Nc2ncnc3c2cnn3-c2cccc(C)c2)c1 | 0
Cc1nc(/N=C(\N)NC(=O)c2ccccc2)nc2ccccc12 | 0
Cc1ccc(C(=O)Nc2cnc3ccccn3c2=O)cc1 | 0
CCOC(=O)c1ccc(NC(=S)NC(=O)COc2ccccc2)cc1 | 0
Fc1ccc(/C=N/NC(=S)Nc2ccc(Cl)cc2)cc1F | 1 (active)
CCCc1nc2scc(-c3ccccc3)c2c(=O)n1N | 0
O=C(Nc1ccccc1N1CCCCC1)c1ccccc1F | 0
CC1CCCN(C(C(=O)Nc2ccc3c(c2)OCO3)c2ccccc2)C1 (stereo unspecified) | -0.5
CCOC(=O)c1ccc(NC(=O)N2CCN(Cc3cccc(F)c3)CC2)cc1 | 0
Clc1ccccc1-c1nn2c(COc3ccccc3)nnc2s1 | 0
CC1=NCCN1S(=O)(=O)c1cc(Cl)ccc1Cl | 0

Structure (SMILES) | manual score
C=CCn1c(SCC(=O)Nc2sccc2C(N)=O)nc2ccc(Cl)cc2c1=O | 1 (active)
Cc1ccccc1-n1nnc2c(=O)oc3ccccc3c21 | -1 (active)
CCc1cc(C(=O)NNC(=S)Nc2ccccc2C)cs1 | 1 (active)
CCOC(=O)c1sc(NC(=S)NC(=O)c2ccco2)nc1C | 1 (active)
COc1ccc(-n2c(=O)[nH]cc(C(=O)Nc3ccc(NC(C)=O)cc3)c2=O)cc1 | 0
CCCCCCc1cc2cc(-c3nnc(-c4cc(OC)c(OC)c(OC)c4)o3)c(=O)oc2cc1O | 3
O=C(NC(=S)Nc1ccccc1N1CCOCC1)c1cccs1 | 1 (active)
CCN(CC)CCN1C(=O)c2oc3ccccc3c(=O)c2C1c1ccc(F)cc1 (stereo unspecified) | 0
C/C(=N\NC(=O)c1csc(C)c1C)c1ccc(Cl)s1 | 1 (active)
COC(=O)C1=NN(c2ccccc2)C2C(=O)N(c3ccccc3OC)C(=O)C12 (stereo unspecified) | 0
O=C(/C=C/c1ccccc1)NC(NC(=S)Nc1cccc(O)c1)C(Cl)(Cl)Cl (stereo unspecified) | 3
Cc1ccc(NC(=O)COC(=O)CCC(=O)c2ccc(Cl)cc2)cc1S(=O)(=O)N(C)C | 0
COc1ccc(-c2nnc(NC(=O)c3ccc(F)cc3)o2)cc1 | 1 (active)
C=CCCCCCCCCc1nc(=S)[nH][nH]1 | 1 (active)
Cc1ccccc1Cn1c(=N)n(CC(O)c2ccco2)c2ccccc21 (stereo unspecified) | 0
O=C(Cc1cccs1)Nc1cccnc1 | 0
CCN(CC)C(=O)COc1ccc2oc(C)c(C(=O)OC)c2c1 | 0
O=C(Cc1ccccc1)Nc1nc(=O)c2ccccc2s1 | 1 (active)
Cc1c(C(=O)NC(=S)Nc2ccccc2N2CCCC2)cccc1[N+](=O)[O-] | 1 (active)
CCCCc1cc(=O)oc2cc(C)cc(O)c12 | -0.5
CCn1nc(C(=O)OCC(=O)N2CCc3ccccc32)c2ccccc2c1=O | -1 (active)
COC(=O)c1c(NC(=O)CSc2nnc(-c3cccnc3)n2Cc2ccco2)sc(C)c1C | -1 (active)

Structure (SMILES) | manual score
O=C(CSc1c[nH]c2ccccc12)NCc1ccc2c(c1)OCO2 | 0
CN1CCN(C(=S)NC(=O)/C=C/c2cccc3ccccc23)CC1 | 0
CN(C)S(=O)(=O)N(CC(=O)Nc1ccc2ccccc2c1)c1ccccc1 | 0
Cc1ccc(C)c(OCC(O)CN2C(C)CCCC2C)c1 (stereo unspecified) | 0
CCOC(=O)c1cc(-c2ccc(Cl)cc2)nc2c1c(C)nn2CCC#N | 0
COc1ccc(-n2cc(-c3ccccc3)[nH]c2=S)cc1 | 1 (active)
Cc1ccc(C(=O)CC(=O)COc2ccc(Cl)cc2)cc1 | 0
Cc1csc(NC(=S)Nc2cccc(Cl)c2)n1 | 1 (active)
CCOC(=O)C1=C(O)C(=O)N(c2ccc(S(N)(=O)=O)cc2)C1c1ccccc1 (stereo unspecified) | -1 (active)
CCC1CCCN1Cn1cnc2c([nH]c3ccc(OC)cc32)c1=O (stereo unspecified) | 0
CCOC(=O)C1=NN(C(=O)c2ccccc2)C(O)(c2ccc(C)cc2)C1 (stereo unspecified) | 1 (active)
Cc1cc(C)c2oc(-c3ccc(C)c(NC(=S)NC(=O)c4cccs4)c3)nc2c1 | 1 (active)
CC1(C)Cc2c(sc3[nH]c(=S)n(Cc4ccccc4)c(=O)c23)CO1 | 1 (active)
CCN(C(=O)CN1CCN(c2ccccc2O)CC1)c1c(N)n(Cc2ccccc2)c(=O)[nH]c1=O | 0
COc1ccc(/C=C/C(=O)N2CCN(S(=O)(=O)/C=C/c3ccccc3)CC2)cc1OC | 0
COC(=O)C(C)Sc1nc2c(c(=O)n(C)c(=O)n2C)n1Cc1cccc(C)c1 (stereo unspecified) | 0
CCCCn1c(=O)nc2n(-c3ccccc3)c3ccccc3cc-2c1=O | 0
O=C1OC2(CCCCC2)OC(=O)C1=CNc1nc2ccccc2s1 | 1 (active)
O=C(c1ccc(-c2ccccc2)cc1)N1CCN(c2ncccn2)CC1 | 0
CCOc1ccc(NC(=O)Nc2cccs2)cc1 | 0
CCOC(=O)c1ccc(NC(=O)Nc2ccc(OC)c(OC)c2)cc1 | 0
CC1(C)CC(=O)c2c(noc2-c2ccccc2)C1 | 0

Structure (SMILES) | manual score
CCOC(=O)/C(=C/C=C1\Sc2ccccc2N1CC)C(C)=O | 3
Cc1cccc2c(=O)cc(C)n(CC(=O)N3CCCCC3)c12 | -0.5
CCOc1ccccc1N1CCN(S(=O)(=O)c2cccs2)CC1 | 0
O=C(Cc1ccccc1)NC(=S)Nc1cccc(C(F)(F)F)c1 | 0
CCCCCCn1c(=O)[nH]c2nc3cc(N)ccc3nc2c1=O | 3
S=c1[nH]nc(-c2cc3c(s2)-c2ccccc2CC3)o1 | 1 (active)
Cn1c(=O)c2c(nc(-n3ccnc3)n2Cc2ccccc2)n(C)c1=O | 0
S=C1NC(c2ccccc2)=NCN1c1ccc(Cl)cc1 | 1 (active)
N#CC(C#N)=C1C=C2C=C(N3CCCCC3)CCC2CC1 (stereo unspecified) | 3
CCOc1ccc(-n2c(SCc3nc(-c4cccs4)no3)nnc2-c2ccncc2)cc1 | 0
S=c1[nH]nc(-c2ccco2)n1/N=C/c1ccc(Cl)cc1Cl | 1 (active)
CC(c1ccco1)N(C(=O)c1ccccc1NS(=O)(=O)c1cc([N+](=O)[O-])ccc1Cl)c1ccccn1 (stereo unspecified) | 1 (active)
CC(C)Cn1c2c(c(O)c(C(=O)Nc3ncccc3O)c1=O)CCCC2 | -1 (active)
CC12CCC(C(=O)N(CSC(=S)N/N=C\c3ccccc3Cl)C1=O)C2(C)C (stereo unspecified) | 1 (active)
O=C(Nc1nc2ccc(Cl)cc2s1)c1ccc(Br)o1 | 0.5
CCCCCCCCCn1c2c(c(=N)c3c1CCC3)CCC2 | 0
CCN(CC)c1nc(C)nc2c1cnn2CCc1ccccc1 | 0
COc1ccc2nc(N3C(=O)/C(=C/c4ccccc4)NC3=S)sc2c1 | 1 (active)
CC(C)CCn1c(SCC#N)nc2c(sc3ccccc32)c1=O | 0
O=C(NC(=S)N(CCCCO)C1CCCCC1)c1sc2ccccc2c1Cl | 1 (active)
CCc1cccc(NC(=O)CCSCCC(=O)Nc2cccc(CC)c2)c1 | 0
Cc1[nH]n(-c2ccc(F)cc2)c(=O)c1/C=N/c1sc2c(c1C#N)CCCC2 | 3

Structure (SMILES) | manual score
O=C(NC(=S)N1CCCCC1)C12CC3CC(CC(C3)C1)C2 | 1 (active)
CN1C2C=C3C(C#N)=C(N)C(C#N)(C#N)[C@@H](c4ccsc4)[C@@H]3C1CC2 (stereo partly specified) | 0
CC(Oc1ccc2ccccc2c1)C(=O)NNC(=S)NC(=O)c1ccco1 (stereo unspecified) | 1 (active)
COc1ccc(/C(C)=N/NC(=S)NCc2ccco2)cc1 | 1 (active)
Cc1cc(C)c2nc(NC(=O)c3cc(C)on3)sc2c1 | 1 (active)
FC(F)(F)c1cnc(NNC(=S)Nc2ccccc2Cl)c(Cl)c1 | 1 (active)
CCCc1cc(-c2n[nH]c(=S)n2C(C)c2ccccc2)cs1 (stereo unspecified) | 0
CN(C)Cc1c(O)c(Cl)cc2c3c(c(=O)oc12)CCCC3 | 0
CCOC(=O)c1ccccc1Nc1cn(C(C)=O)c2ccccc12 | 0
Cc1cnc(NC(=O)COc2ccccc2Cl)s1 | 0
CC(C)n1c(=S)[nH]c2ccccc2c1=O | 1 (active)
C=CCn1c(O)c(N=NC(=O)OC(C)(C)C)c2ccccc21 | 1 (active)
O=C(Nc1nnc(-c2cccs2)o1)c1cccc(Oc2ccccc2)c1 | 1 (active)
O=C(CCc1ccccc1)NNC(=S)NC(=O)c1ccc(Cl)cc1 | 1 (active)
O=C(COc1ccc(Cl)cc1Cl)Nc1noc2ccccc12 | 0
CCn1c(CCNC(=O)c2cccs2)nnc1SCC(=O)Nc1ccc(Cl)cc1 | 0
CN1CC=C2C(C#N)=C(N)C(C#N)(C#N)[C@H](c3cccc(Cl)c3)C2C1 (stereo partly specified) | 3
CC(C)(C)c1nnc(N/N=C/c2ccccc2)n(N)c1=O | 0
